Hits are enriched below; roughly 19% of the tested compounds scored in any of these assays.
DT40 TDP1 CPT = qHTS for Inhibitors of human tyrosyl-DNA phosphodiesterase 1 (TDP1): qHTS in cells in presence of CPT | actives 12% (n = 420,000) | AID 686979, 2013 | chicken DT40 Tdp1-/-;hTDP1 cells + 20 nM CPT, ATP luminescence, 48 h | Potency, µM (doses to about 46.2 µM), hits mostly inhibitors; also: nearly all actives have a fitted effect of over 55% in size
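Chicken DT40 Tdp1-/- cells stably complemented with human TDP1 were seeded at 400 cells/well in medium containing 20 nM camptothecin, exposed to pin-transferred compounds, and grown at 37 °C for at least 48 hr. Viability was read as ATP luminescence.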
TDP1 inh = qHTS Assay for Inhibitors of Tyrosyl-DNA Phosphodiesterase (TDP1). Tyrosyl-DNA phosphodiesterase 1 (Homo sapiens), Q9NUW8. recombinant TDP1, AlphaScreen DNA substrate cleavage. Potency, µM (top dose mostly 130 µM), usual class: inhibitors. actives 0.28% (n = 350,000). AID 485290, 2010; also: nearly all actives have a fitted effect of over 40% in size
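Enzyme-compound mixtures sat 15 min at room temperature, followed by a 5 min reaction with 15 nM final substrate and 10 min with AlphaScreen beads. Recombinant human Tdp1 was used at 1 nM final.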
TDP1 cell noCPT = qHTS for Inhibitors of human tyrosyl-DNA phosphodiesterase 1 (TDP1): qHTS in cells in absence of CPT. Potency, µM (top dose mostly 46.2 µM), actives largely listed as inhibitors. DT40 Tdp1-/- hTDP1 cells, no CPT, ATP luminescence, 48 h. AID 686978, 2013. actives 15% (n = 420,000); also: nearly all actives have a fitted effect of over 55% in size
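No-CPT arm: Tdp1-/-;hTDP1 DT40 cells (400/well) plus compounds, incubated ≥48 hr at 37 °C. Readout CellTiter-Glo luminescence.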
RORg inh = qHTS for inhibitors of ROR gamma transcriptional activity; Drosophila S2 Gal4-RORgamma UAS-luciferase reporter, 20 h; Potency, µM (highest dose often 53.6 µM), hits mostly inhibitors; actives 5.4% (n = 310,000); also: nearly all actives have a fitted effect of over 60% in size
Target sequence (P51450 whole entry, looked up, the tested form may be a part): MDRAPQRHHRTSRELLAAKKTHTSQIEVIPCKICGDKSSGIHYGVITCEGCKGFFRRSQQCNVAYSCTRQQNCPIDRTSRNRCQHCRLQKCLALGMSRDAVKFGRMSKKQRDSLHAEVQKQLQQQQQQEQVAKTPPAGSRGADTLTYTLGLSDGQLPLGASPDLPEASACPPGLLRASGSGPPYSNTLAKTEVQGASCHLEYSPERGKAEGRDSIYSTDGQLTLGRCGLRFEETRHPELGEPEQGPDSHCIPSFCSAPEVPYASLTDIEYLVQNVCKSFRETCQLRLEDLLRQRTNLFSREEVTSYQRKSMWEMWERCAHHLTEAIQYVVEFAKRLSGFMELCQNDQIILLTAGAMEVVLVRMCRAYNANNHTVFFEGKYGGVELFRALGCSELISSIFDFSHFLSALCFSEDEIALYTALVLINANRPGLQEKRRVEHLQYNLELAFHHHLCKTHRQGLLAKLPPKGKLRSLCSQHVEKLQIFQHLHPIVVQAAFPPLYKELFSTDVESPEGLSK
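A Gal4/UAS one-hybrid system in insect cells: metallothionein-promoter Gal4–ROR gamma fusion plus Photinus luciferase reporter. Copper sulfate 700 uM final, 20 hr ambient incubation, luminescent detection after 10 min with reagent.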
Gal4-VP16 FLuc = VP16 counterscreen qHTS for inhibitors of ROR gamma transcriptional activity; Drosophila S2 Gal4-VP16 UAS-luciferase, luminescence, 20 h; Potency, µM (series often up to 53.6 µM), usual class: inhibitors; actives 3.5% (n = 310,000); AID 2546, 2010;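 also: Gal4-VP16 expression switched on by copper sulfate through the metallothionein promoter; nearly all actives have a fitted effect of over 50% in size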
A number is an active result; n = inactive; u = inconclusive; x = no result shown; ! = repeats disagree; [ ] = another dose, or the depositor's remark. Calls follow the shape of the dose curve; as a rule, active = well fitted curve in the direction sought with a large enough effect; inconclusive = small, poorly fitted or top-dose-only effect, or another doubt; inactive = no such curve, though single readings can be large; an effect the other way counts as inactive or inconclusive.

SMILES	DT40 TDP1 CPT	TDP1 inh	TDP1 cell noCPT	RORg inh	Gal4-VP16 FLuc
COC(=O)C1=C(c2ccc(-c3ccccc3)c(F)c2)C[C@@H]2CC[C@H]1N2C(=O)NC(C)C	13µM	n	18.4µM	x	x
O=c1c2ccccc2nc(/C=C/c2ccc(O)cc2)n1-c1ccccc1O	u	n	u	n	n
CN(C)C(=O)Oc1cccc(OCc2n(C)c3ccccc3[n+]2C)c1	n	n	n	n	n
COc1ccc2c(c1)C13CCN(C)C(C2)C1CCC1(C3)OCCO1 (centres undefined)	n	x	n	x	x
CCOC(=O)[C@]12Cc3cc(C)ccc3[C@H]1N(C)C(=O)c1cc(OC)ccc12	21µM	x	23µM	x	x
CCOC(=O)N1C(C)CN(/[N+]([O-])=N/Oc2ccc([N+](=O)[O-])cc2[N+](=O)[O-])CC1C (centres undefined)	x	n	x	11µM	u
CCCC1C(C#N)=C(N)Oc2c1c(=O)oc1ccccc21 (centres undefined)	n	n	n	n	n
O=[N+]([O-])c1cccnc1N1CCCNCC1	n	x	n	n	n
CCCCCCn1c(=O)c(C(=O)Nc2ncccc2O)c(O)c2ccccc21	5.2µM	x	5.2µM	u	n
CCc1ccc(OCCCN=C(C)c2c(O)n(C)c(=O)n(C)c2=O)cc1	13µM	n	18µM	n	u
C=CCN1C(=O)NC(=O)/C(=C/c2cccn2C)C1=O	u	n	u	n	n
COC(=O)[C@]1(C)C[C@H]1[C@H](NP(=O)(c1ccccc1)c1ccccc1)c1ccccc1	u	n	u	n	n
CCOCN(C(=O)CCl)c1c(C)cccc1CC	u	n	u	n	n
Cc1c(NS(=O)(=O)c2ccccc2)ccc([N+](=O)[O-])c1Cl	u	x	16µM	x	x
C[C@]12CC[C@@H](O)CC1=CCC1C2CC[C@]2(C)C(=O)[C@H](F)CC12 (some centres undefined)	n	n	n	x	x
CC(=O)OC1CCC2(C)C(CCC3C2CC(=O)C2(C)C3CC(N3CC3)C2C(C)=O)C1 (centres undefined)	7.3µM	x	13µM	x	x
Clc1cccc(N2CCNCC2)c1Cl	n	n	u	u	n
O=C1NC2C(=CC(O)C(O)C2O)c2cc3c(cc21)OCO3 (centres undefined)	0.41µM	x	0.29µM	x	x
Cc1c(C)c2ccc(OCC(=O)N3CCC(C(=O)O)(c4ccccc4)CC3)cc2oc1=O	n	x	n	n	n
C[C@]12CC[C@H](O)C[C@@H]1CC[C@H]1[C@H]3CCC(=O)[C@@]3(C)CC[C@@H]12	u	x	18.4µM	x	x
COc1ccc(CNCCc2ccc(Cl)cc2)c(OC)c1OC	16µM	x	9.2µM	n	n
O=C(N/N=C/c1c(O)n(CCc2ccccc2)c(=O)[nH]c1=O)c1ccccc1	n	n	u	14µM	n
Cn1cccc1/C=C1/C(=O)NC(=O)N(Cc2ccccc2)C1=O	4.6µM	n	2.3µM	n	n
CC/C(=N\Nc1cccc2ccccc12)c1c(O)[nH]c(=O)[nH]c1=O	5.2µM	n	5.8µM	n	u
Cc1c2ccncc2c(C)c2c1[nH]c1ccccc12	2.3µM	50µM	1.5µM	10µM	5.6µM
SMILES	DT40 TDP1 CPT	TDP1 inh	TDP1 cell noCPT	RORg inh	Gal4-VP16 FLuc
Cc1ccccc1-n1c(/C=C/c2ccc(O)cc2)nc2ccccc2c1=O	9.2µM	n[12.3 µM]	5.8µM	x	x
C#CCC(Cc1cnc2nc(N)nc(N)c2n1)c1ccc(C(=O)N[C@@H](CCC(=O)O)C(=O)O)cc1 (some centres undefined)	0.034µM	x	0.024µM	x	x
C[C@H]1CCCC(=O)CCCCCc2cc(O)cc(O)c2C(=O)O1	u	n	18µM	n	u
CCCCN1C(=O)/C(=C/c2ccc(N(C)C)cc2)C(=O)N(Cc2ccco2)C1=O	n	n	n	n	n
O=C(Nc1ccc(Br)cc1)c1cc(Br)cc(Br)c1O	n	n	n	u	n
CCOP(=O)(OCC)C(O)c1ccc(OC)c(OC)c1 (centres undefined)	n	n	n	n	n
S=C(Nc1ccccc1)Nc1cccc(Br)c1	u	n	u	11µM	n[10 µM]

Screens (PubChem)
